For 50 compounds, Percent Effect results are on record in ChEMBL document CHEMBL3988442, “University of Dundee, Small-Polar-MMV Screening Library” (2021).

Experiment [1] deals with T1, Aspartate--tRNA(Asp/Asn) ligase (Mycobacterium tuberculosis (strain ATCC 25618 / H37Rv)) (UniProt P9WFW3).
T1 sequence (whole entry): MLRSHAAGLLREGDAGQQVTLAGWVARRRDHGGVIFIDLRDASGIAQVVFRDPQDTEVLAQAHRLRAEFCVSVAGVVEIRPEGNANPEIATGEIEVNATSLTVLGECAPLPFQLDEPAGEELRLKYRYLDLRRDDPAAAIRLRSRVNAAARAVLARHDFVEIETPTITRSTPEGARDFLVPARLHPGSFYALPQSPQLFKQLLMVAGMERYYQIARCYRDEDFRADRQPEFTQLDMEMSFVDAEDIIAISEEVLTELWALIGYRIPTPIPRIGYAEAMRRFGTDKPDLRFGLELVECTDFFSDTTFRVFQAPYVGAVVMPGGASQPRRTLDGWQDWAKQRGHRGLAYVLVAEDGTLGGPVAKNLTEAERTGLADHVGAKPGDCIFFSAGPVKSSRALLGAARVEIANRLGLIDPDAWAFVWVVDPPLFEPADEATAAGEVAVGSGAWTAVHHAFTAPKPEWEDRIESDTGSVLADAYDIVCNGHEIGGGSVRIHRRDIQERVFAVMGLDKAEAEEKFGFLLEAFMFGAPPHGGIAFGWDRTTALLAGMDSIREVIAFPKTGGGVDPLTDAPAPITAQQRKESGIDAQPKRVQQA
Put plainly: Assay for Asp RNA synthetase-1 from Mycobacterium tuberculosis. Format: functional. On the set-up: scale not given: direction of the effect not stated beside the values. The note with it: 30 µM.

Experiment [2] deals with Shiga toxin 2 (Escherichia coli O157:H7) (UniProt P09385+P09386). Put plainly: E. coli 0.157:H7 Shiga Toxin SOP - stx2 screening assay. The experiment is classed as functional. Set-up: scale not given: direction of the effect not stated beside the values. The following applies: 30 µM.

With `CCCn1[nH]cc/c1=N\C(=O)CN1CCc2c(nc(C(C)C)n2C)C1`, the Percent Effect in experiment [1] was 1.84%; in experiment [2], 1.47%.
In the case of `FC(F)(F)Cc1noc(CN2CCCC2c2noc(C3CC3)n2)n1` (stereo not given), the values for the Percent Effect in experiment [1] and in experiment [2] were 8.91% and 16.4%, respectively.
The like results for `CCOc1ncccc1NC(=O)c1cc2c(s1)CCC2` were, in that order, -3.51% and 1.91%.
In the case of `Cc1ccc([C@]2(O)CC[C@H]3CN(Cc4cc(C)c(O)c(C)c4)C[C@H]32)nc1`, the Percent Effect in experiment [1] is 3.29%; in experiment [2], -2.26%.
On the same counts, the results for `Cc1ccoc1-c1nnc(CNCC2CCCN2c2cccnn2)o1` (stereo not given) are -2.62% and 5.85%.
For `CC(C)c1nc2c(n1C)CCN(Cc1nc(-c3cccs3)no1)C2`, the results for the Percent Effect in experiment [1] and in experiment [2] were -1.02% and -0.957%, respectively.
`COc1c(C)cnc(CN2CCOC(Cn3nc(C)nc3C)C2)c1C` (stereo not given): the Percent Effect in experiment [1] is 1.63%; in experiment [2], 8.19%.
`COc1cccc(COCC(=O)N2CCC(CC(N)=O)CC2)c1`: the figures for the Percent Effect in experiment [1] and in experiment [2] were -3.72% and 32.3%, respectively.
`CC(C)Oc1ccccc1CNC(=O)N1CCC(n2cncn2)CC1`: the Percent Effect in experiment [1] was -5.72%; in experiment [2], -31.1%.
Turning to `Cc1cc2n(n1)CC(CNC1CCN(Cc3ccccc3C)CC1)CN2` (stereo not given), the Percent Effect in experiment [1] is 4.64%; in experiment [2], -38.1%.
As for `COc1ncnc2c1CCN(c1cc(C(F)(F)F)ncn1)CC2`, the Percent Effect is 3.67% in experiment [1] and -1.32% in experiment [2].
As to `CN(CC1CCCCC1)C(=O)c1ccc(-n2ncc(C#N)c2N)cc1`, the Percent Effect in experiment [1] is -2.55%; in experiment [2], -24.4%.
On to `COCc1cccc(C(=O)N2CCCCC2c2nccs2)c1` (stereo not given), for which the results for the Percent Effect in experiment [1] and in experiment [2] were -3.8% and 18.2%, respectively.
The like results for `CC(C)c1nn(C)c(N(C)C)c1CNCc1ccccc1CN(C)C` were, in that order, -0.745% and 23.7%.
For `CCOc1ccccc1C(=O)NS(=O)(=O)c1ccc2c(c1)OCCCO2`, the Percent Effect in experiment [1] was -0.534%; in experiment [2], 19.9%.
The like results for `c1ccc(CN2CC[C@@H]3O[C@@H](COCC4CCOCC4)CC[C@@H]32)nc1` were, in that order, 7.81% and -21.9%.
As for `c1ncn(CC2CCCN(Cc3nc(C4CC4)no3)C2)n1` (stereo not given), the Percent Effect was -2.51% in experiment [1] and -1.62% in experiment [2].
As for `O=S(=O)(CCCN1CCCC1Cn1cncn1)c1ccccc1` (stereo not given), the values for the Percent Effect in experiment [1] and in experiment [2] were -1.76% and -32.7%, respectively.
As to `O=C(c1ccccc1-n1cccn1)N1CCCN(c2cccnn2)CC1`, the Percent Effect in experiment [1] turned out to be 0.98%; in experiment [2], 33%.
With `CN(C)CC1CN(Cc2csc(C3CCCC3)n2)CCO1` (stereo not given), the Percent Effect turned out to be 1.38% in experiment [1] and 14.5% in experiment [2].
The like results for `Cc1cc2cc(C(=O)N[C@@H]3CC[C@@H](N4CCOCC4)[C@@H]3O)ccc2o1` were, in that order, 2.49% and 4.91%.
Consider `Cc1nc(CN2CCCC(N(C)CCc3ccncc3)C2)no1` (stereo not given), for which the figures for the Percent Effect in experiment [1] and in experiment [2] were 0.35% and 22.9%, respectively.
For `Cc1ccc(OCCNC(=O)C(C)n2cncn2)cc1` (stereo not given), the Percent Effect in experiment [1] stood at 4.54%; in experiment [2] it was 4.25%.
In the case of `O=C(c1cscn1)N1C[C@H]2CCCC(OCc3cccnc3)[C@H]2C1` (stereo not given in full), the Percent Effect in experiment [1] was 6.49%; in experiment [2], -13.5%.
On the same counts, the results for `O=C(CN1CCCC(Cn2cncn2)C1)NCCOc1ccccc1` (stereo not given) are -2.48% and -0.612%.
For `CCn1nc(CC(C)C)cc1C(=O)NCCCOC`, the Percent Effect in experiment [1] was -0.668%; in experiment [2], 11.5%.
On to `CCCc1nc(C(=O)N2CCCn3nc(CCC(=O)O)cc3C2)cs1`, for which the Percent Effect in experiment [1] was -2.6%; in experiment [2], 15.5%.
Consider `CCS(=O)(=O)c1ccccc1N1CCC(NC(=O)NC2CCCC2)CC1`, for which the Percent Effect in experiment [1] was -3%; in experiment [2], 7.11%.
The like results for `Cc1nn(C)c(C)c1CC(=O)N1CCCC(n2ccnc2)C1` (stereo not given) were, in that order, -4.83% and 12.9%.
The like results for `COCCN(Cc1ccoc1)C(=O)c1ccccc1Cl` were, in that order, 2.46% and 6.17%.
Take `CC(C)C(C(=O)N1CCC(Nc2cccnn2)CC1)n1cncn1` (stereo not given): the Percent Effect in experiment [1] stood at 0.434%; in experiment [2] it was 12.4%.
On to `CN1CCc2c(C#N)c(NCCCN3CCOCC3)n3cnnc3c2C1`, for which the Percent Effect amounted to 5.9% in experiment [1] and 5.95% in experiment [2].
For `Cc1cc(C)n(C2CCCN(C(=O)Cc3csc(C)n3)C2)n1` (stereo not given), the values for the Percent Effect in experiment [1] and in experiment [2] were -6.85% and 5.9%, respectively.
In the case of `CCN1CCN(Cc2coc(-c3cccc(F)c3)n2)CC1`, the figures for the Percent Effect in experiment [1] and in experiment [2] were -7.31% and -35.5%, respectively.
Regarding `FC1(F)CCN(Cc2cccnc2)CC12CCN(c1ccccn1)C2` (stereo not given), the Percent Effect in experiment [1] was 1.91%; in experiment [2] it was 4.74%.
Consider `COc1ccc(OC)c(C2CCN(Cc3nc(C)n4ccccc34)C2)c1` (stereo not given), for which the values for the Percent Effect in experiment [1] and in experiment [2] were -1.14% and 10.1%, respectively.
As for `COCc1cn([C@@H]2c3ccccc3C3(CCNCC3)[C@H]2O)nn1`, the figures for the Percent Effect in experiment [1] and in experiment [2] were 3.45% and 8.95%, respectively.
In the case of `CCN1CCN(C(=O)c2ccn(C)c(=O)c2)CC1`, the values for the Percent Effect in experiment [1] and in experiment [2] were 2.87% and -14.7%, respectively.
For the compound `CCC(=O)N1CCCC1c1nccnc1Nc1ncccn1` (stereo not given), the results for the Percent Effect in experiment [1] and in experiment [2] were 1.12% and 2.75%, respectively.
For `CC(C)Oc1cccc(C(=O)C2CCCN(C(=O)c3ccccn3)C2)c1` (stereo not given), the Percent Effect in experiment [1] is -1.79%; in experiment [2], 6.16%.
Take `CCc1nnc2n1CCN(C(=O)c1ccc3nc(C)c(C)nc3c1)C2`: the Percent Effect in experiment [1] was -2.42%; in experiment [2], 7.1%.
With `O=C(O)c1nnn(-c2ccc(F)c(F)c2)c1-c1ccncc1`, the Percent Effect in experiment [1] is 2.4%; in experiment [2] it was -13%.
As for `O=C(NCCOc1ccc2c(c1)OCO2)N1CCC1`, the Percent Effect in experiment [1] is 0.81%; in experiment [2], -21.5%.
The like results for `COCCNC(=O)[C@@H]1CC[C@@H]2[C@@H](CCN2Cc2cnn(C)c2)O1` were, in that order, 2.71% and -20.8%.
For the compound `Cc1noc([C@@H]2CC[C@@H]3[C@@H](CCN3S(=O)(=O)C3CC3)O2)n1`, the results for the Percent Effect in experiment [1] and in experiment [2] were 0.155% and -17.9%, respectively.
As for `Cc1ccc(NC2CCN(C(=O)CCc3ccco3)CC2)nn1`, the results for the Percent Effect in experiment [1] and in experiment [2] were 0.0874% and 19.2%, respectively.
Regarding `Cc1cc(N2CCN(CC(=O)N(C)C)CC2)nc(-c2ccncc2)n1`, the Percent Effect is -3.92% in experiment [1] and -5.53% in experiment [2].
`CNC(=O)c1ccc(OC2CCN(S(C)(=O)=O)CC2)c(Cl)c1`: the Percent Effect in experiment [1] is -0.864%; in experiment [2] it was -64.7%.
With `O=C(c1ccc(F)cc1F)N1CC[C@H](O)[C@@H](N2CCOCC2)CC1`, the Percent Effect was 0.28% in experiment [1] and -21.2% in experiment [2].
On to `c1cc(-c2noc(CN3CCn4c(nnc4C4CC4)C3)n2)co1`, for which the Percent Effect was -0.544% in experiment [1] and 0.987% in experiment [2].
